Experimental data as given in PubChem BioAssay (NCI).
Where “and” joins values, the source holds several entries; their conditions need not be identical. Identical values can stand only once. Compounds without any hit were thinned out: in the full panel of roughly 83,000, 20% have a hit.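 Single-concentration screen, 48 h exposure, 96-well plates. Endpoint: percent growth. Below 10 = active.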

Tests used:
Assay in all cases: NCI-60 one-dose screen, 48 h (100 = growth as untreated, 0 = no growth, -100 = all killed)
Conditions in all cases: 10 µM unless noted
HT29 colon = tested on: HT29 colon
SNB-75 CNS = tested on: SNB-75 CNS
SNB-19 CNS = tested on: SNB-19 CNS
U251 CNS = tested on: U251 CNS
PC-3 prostate = tested on: PC-3 prostate
UACC-62 melanoma = tested on: UACC-62 melanoma
SK-MEL-28 melanoma = tested on: SK-MEL-28 melanoma
SK-MEL-2 melanoma = tested on: SK-MEL-2 melanoma
EKVX NSCLC = tested on: EKVX NSCLC
UO-31 renal = tested on: UO-31 renal
TK-10 renal = tested on: TK-10 renal
ACHN renal = tested on: ACHN renal
CAKI-1 renal = tested on: CAKI-1 renal
A498 renal = tested on: A498 renal
CCRF-CEM leukemia = tested on: CCRF-CEM leukemia
MOLT-4 leukemia = tested on: MOLT-4 leukemia
LOX IMVI melanoma = tested on: LOX IMVI melanoma
SK-MEL-5 melanoma = tested on: SK-MEL-5 melanoma
SN12C renal = tested on: SN12C renal

Measured: growth

CC(=O)Nc1cccc2cc(O)ccc12
inactive: HT29 colon 115% and 107% and 95.8% | SNB-75 CNS 91.4% and 101% and 75.3% | SNB-19 CNS 106% and 94.8% | U251 CNS 108% and 102% and 101% | PC-3 prostate 104% and 96.3% and 80.3% | UACC-62 melanoma 96.3% and 90.9% and 96.9% | SK-MEL-28 melanoma 110% and 111% and 104% | SK-MEL-2 melanoma 125% and 101% | EKVX NSCLC 101% and 120% and 99.3% | UO-31 renal 94.6% and 89.5% and 75.1% | TK-10 renal 123% and 99.7% and 97.9% | ACHN renal 104% and 109% and 100% | CAKI-1 renal 129% and 93.5% | A498 renal 99.2% and 108% and 109% | CCRF-CEM leukemia 98.1% and 101% and 104% | MOLT-4 leukemia 111% and 108% and 98.5%

O=C(/C=C/c1cccc(Cl)c1)c1ccccc1
inactive: HT29 colon 95.2% and 32.4% | SNB-75 CNS 104% and 95.2% | SNB-19 CNS 89.3% and 76.4% | U251 CNS 75.9% and 45% | PC-3 prostate 96% and 88.8% | UACC-62 melanoma 81.5% | LOX IMVI melanoma 60.5% and 20.8% | SK-MEL-28 melanoma 114% and 109% | SK-MEL-2 melanoma 109% and 100% | EKVX NSCLC 93.5% | UO-31 renal 77.7% and 70% | TK-10 renal 84.8% | ACHN renal 90.7% and 81.5% | CAKI-1 renal 90.8% and 75.4% | A498 renal 79.7% and 102% | CCRF-CEM leukemia 74.1% and 63.7% | MOLT-4 leukemia 90.7% and 86.1%

Oc1c(Cl)c2ccccc2c2ccccc12
inactive: SNB-75 CNS 88.2% | SNB-19 CNS 99.1% | U251 CNS 113% | PC-3 prostate 97.5% | SK-MEL-5 melanoma 101% | UACC-62 melanoma 107% | LOX IMVI melanoma 98% | SK-MEL-28 melanoma 108% | SK-MEL-2 melanoma 96.9% | EKVX NSCLC 117% | SN12C renal 98.5% | UO-31 renal 91.8% | TK-10 renal 84.8% | ACHN renal 100% | CAKI-1 renal 111% | A498 renal 122% | CCRF-CEM leukemia 112%

CC1SC(=S)N(c2ccc(Cl)cc2)C1=O (stereo unspecified)
inactive: HT29 colon 105% and 98.8% | SNB-75 CNS 88.8% and 83% | SNB-19 CNS 99.9% and 104% | U251 CNS 95.4% and 93.6% | PC-3 prostate 97.7% and 74.3% | UACC-62 melanoma 82.5% and 70.1% | LOX IMVI melanoma 85.9% and 90.2% | SK-MEL-2 melanoma 98.2% | EKVX NSCLC 87.8% and 89.7% | SN12C renal 93% and 85.6% | UO-31 renal 78.9% and 73.9% | TK-10 renal 103% and 114% | ACHN renal 86.8% and 73.4% | CAKI-1 renal 109% and 82.2% | A498 renal 143% and 122% | CCRF-CEM leukemia 113% and 94.8% | MOLT-4 leukemia 83.6% and 86.9%

C=CCOc1ccc(N=NC(C#N)C#N)cc1
inactive: SNB-75 CNS 74.3% | U251 CNS 84.6% | PC-3 prostate 70.4% | SK-MEL-5 melanoma 91.8% | UACC-62 melanoma 47.7% | LOX IMVI melanoma 26% | SK-MEL-2 melanoma 87.3% | EKVX NSCLC 92.6% | SN12C renal 85.7% | UO-31 renal 41.4% | TK-10 renal 62.6% | ACHN renal 36% | CAKI-1 renal 25.6% | A498 renal 76% | CCRF-CEM leukemia 13.6%

N#Cc1ccc([N+](=O)[O-])o1
inactive: HT29 colon 93.9% | SNB-75 CNS 109% | SNB-19 CNS 101% | U251 CNS 90% | PC-3 prostate 93.3% | SK-MEL-5 melanoma 96.8% | UACC-62 melanoma 95.4% | SK-MEL-28 melanoma 106% | SK-MEL-2 melanoma 91% | EKVX NSCLC 105% | SN12C renal 106% | UO-31 renal 92.6% | TK-10 renal 108% | ACHN renal 104% | CAKI-1 renal 104% | A498 renal 98.5% | CCRF-CEM leukemia 102% | MOLT-4 leukemia 99.5%

COc1ccccc1/C=C\C(=O)c1ccccc1
inactive: HT29 colon 41.9% | SNB-75 CNS 77.8% | SNB-19 CNS 79.4% | U251 CNS 45.6% | PC-3 prostate 61.8% | UACC-62 melanoma 77.2% | SK-MEL-28 melanoma 94.9% | SK-MEL-2 melanoma 87.6% | EKVX NSCLC 85.2% | SN12C renal 76.8% | UO-31 renal 44.1% | TK-10 renal 104% | ACHN renal 77% | CAKI-1 renal 83.2% | CCRF-CEM leukemia 11% | MOLT-4 leukemia 58.1%
